Screens deposited in PubChem BioAssay by National Center for Advancing Translational Sciences (NCATS).
Only some compounds are listed: those with a hit (about 8% of all), similar ones and a draw of the others.
Lassa entry: inhibitors of Lassa virus binding or entry into cells; Potency, µM (series often up to 49.2 µM), without a hit: at the highest dose activity change, negative = inhibition, usual class: inhibitors; hit rate 4.1% among 18,000; Lassa virus pseudotyped entry inhibition, cell-based qHTS
Marburg entry: Marburg virus entry inhibition; hit rate 6.5% among 18,000; Potency, µM (series often up to 49.2 µM), inactives show at the top dose activity change, negative = inhibition, hits mostly inhibitors; Marburg virus pseudotype entry/binding inhibition, cell-based; AID 720532
* hit, by the source's call; u = inconclusive; x = no result shown; ! = repeats disagree; [ ] = another dose, or the depositor's remark. Calls follow the shape of the full dose curve; tested in HEK293 cells. % is scaled to controls: 0 for no effect and ±100 for the full control effect; potency is read from the fitted curve at half-maximal effect.

SMILES | Lassa entry | Marburg entry
FC(F)(F)CNc1nccc(-c2cnn3ncccc23)n1 | x | -4%
CCN(CC)CCOC(=O)C(Cc1cccc2ccccc12)CC1CCCO1 (stereo not given) | u | 10µM*
Cc1ccc(C(C)C)c(O)c1 | -7% | 4%
NC(=O)Cc1ccccc1Oc1nccc(-c2c(-c3ccc(F)cc3)ncn2C2CCNCC2)n1 | -30% | u
COC(=O)[C@@H]1CC[C@H](C)[C@@H](c2ccc(C)cc2)N1C(=O)c1ccc(C=NO[C@@H](C)c2cc(-c3c(C)cc(C)cc3C)no2)cc1 | 10%[8.59 µM] | 6%[8.59 µM]
COc1cc(NS(C)(=O)=O)ccc1Cc1c2ccccc2nc2ccccc12 | u | 2µM*
COc1cc2c(cc1OC)[C@@H]1O[C@](CCCCN3C(=O)c4ccccc4C3=O)(C2)OC2=C1C(=O)OC1(CCCCC1)C2 | -13%[8.59 µM] | 28%[8.59 µM]
CCCCn1c(C)cc2c(c1=O)[C@H]1O[C@](CCCC)(Cc3cc(C#N)ccc31)O2 | 14%[8.59 µM] | u
CCN(CC)CCNC(=O)c1cnn(-c2nccc(-c3cc4ccccc4o3)n2)c1C | u | 13µM*
OC[C@H]1O[C@H](C#Cc2ccc(F)cc2F)C=C[C@H]1O | -16%[8.59 µM] | u
CCNC(=O)[C@@H]1CCCN1C(=O)[C@H](CCCN=C(N)N)NC(=O)[C@H](CC(C)C)NC(=O)[C@@H](Cc1c[nH]c2ccccc12)NC(=O)[C@H](Cc1ccc(O)cc1)NC(=O)[C@H](CO)NC(=O)[C@H](Cc1c[nH]c2ccccc12)NC(=O)[C@H](Cc1cnc[nH]1)NC(=O)[C@@H]1CCC(=O)N1 | 3.2µM* | u
CN1CCC(=C2c3ccccc3CC(=O)c3sccc32)CC1 | u | 7.1µM*!
C[C@H]1CN(c2ccc(Br)cc2)C(=O)[C@H]1CC(=O)Nc1ccccc1 | 9% | 24%
O=C(NCC1Cc2cc(F)cc(-c3cnccn3)c2O1)c1cccc(-c2ccccc2F)c1 (stereo not given) | u | -11%
COc1ccccc1-c1cncnc1NCc1cccc(C)c1 | -5% | -17%
O=C(Nc1cc(C(F)(F)F)cc(C(F)(F)F)c1)c1cc(Cl)ccc1O | 1.1µM* | 1µM*
COC(=O)C1=CO[C@@H](C)[C@H]2CN3CCc4c([nH]c5ccccc45)[C@@H]3C[C@H]12 | -5%[17.8 µM] | u
CCN(CC)CCOC(=O)c1ccc(N)cc1 | 6% | -12%
Cc1cc2c(c(=O)n1Cc1ccccc1)[C@H]1O[C@](c3ccsc3)(Cc3ccccc31)O2 | 5%[8.59 µM] | -12%[8.59 µM]
Cc1ccc2c(-c3ccnc(Nc4cccc(C(F)(F)F)c4)n3)c(-c3ccccc3)nn2n1 | x | 4µM*
CCCCCC(=O)N1C[C@H](O)[C@@H](n2cc(C3CC3)nn2)C[C@H]1c1ccc(C)cc1 | x | 10%
C=CCNC1=C2C[C@@H](C)C[C@H](OC)[C@H](O)[C@@H](C)/C=C(\C)[C@H](OC(N)=O)[C@@H](OC)/C=C/C=C(\C)C(=O)NC(=CC1=O)C2=O | 2.2µM* | 1.8µM*
Cc1nc2cc(NC(=O)[C@@H]3C[C@@H](Sc4ccccn4)CN3Cc3cccc(Cl)c3)ccc2s1 | -11% | -29%
C[C@@H]([C@H](O)c1ccc(O)cc1)N1CCC(Cc2ccccc2)CC1 | -8% | u
CCN(CC)CCCCCCCCOC(=O)c1cc(OC)c(OC)c(OC)c1 | 25µM* | 13µM*
SMILES | Lassa entry | Marburg entry
Cc1nn(C)cc1CN1CCOc2ccc(C(C)(O)COc3ccccc3)cc2C1 (stereo not given) | -5% | 6%
CC1=C(/C=C/C(C)=C/C=C/C(C)=C/C(=O)Nc2ccc(O)cc2)C(C)(C)CCC1 | 7.1µM*! | u
CC1=CC[C@@H](COc2ccccc2)O[C@@]2(C1)C(=O)N(Cc1ccc(F)cc1)c1cccc(Br)c12 | 19%[8.59 µM] | -10%[8.59 µM]
C[C@@H]1O[C@@H](O[C@@H]2C=C3CC[C@@H]4[C@H](CC[C@]5(C)[C@@H](c6ccc(=O)oc6)CC[C@]45O)[C@@]3(C)CC2)[C@H](O)[C@H](O)[C@H]1O | 1µM* | u
Cc1cnc(-n2ncc(C(=O)NCCc3cccnc3)c2C)nc1-c1ccc(F)cc1 | -13% | u
O[C@H]1[C@H]2c3cc4c(cc3CN3CCC(=C[C@@H]1O)[C@H]23)OCO4 | 18% | 1%
Cn1cc(C(=O)C(=O)N[C@H]2CN3CCC2CC3)c2ccccc21 | u | 28µM*!
CCN1CCCC1CNC(=O)c1cnn(-c2nccc(-c3ccco3)n2)c1C1CC1 (stereo not given) | -5% | 9%
CN(Cc1ccccc1)Cc1ccccc1 | -4% | 2%
Cc1cccc(CNc2cc(-c3ccccc3CN(C)C)ncn2)c1 | -4% | 6.3µM*
COCC1CCCN(Cc2ccc3c(c2)CN(C(=O)c2ccc(OC)nc2OC)CCO3)C1 (stereo not given) | -5% | u
Cc1ccc(CN2CCOc3ccc(CN4CCC(Oc5cccnc5)CC4)cc3C2)o1 | 18% | u
C#CCNC(=O)[C@H]1C=C(OC)C(=O)C[C@H](c2ccccc2)[C@H]1C | -18%[8.59 µM] | 8%[8.59 µM]
Nc1nc(=S)c2ncn([C@H]3O[C@@H](CO)[C@@H](O)[C@@H]3O)c2[nH]1 | u | 2µM*
COC(=O)CC1C(C)(C)C(OC(C)=O)C2[C@H](OC(C)=O)[C@]34O[C@]2(O)[C@]1(C)C3CC[C@]1(C)C4=CC(=O)OC1c1ccoc1 (stereo not given in full) | u | 7.9µM*
CCC[C@H]1CN(c2ccccc2)C(=O)[C@H]1CC(=O)Nc1ccc(OC)cc1 | 11% | 4%
COc1ccc(CN(C2CCCC2)S(=O)(=O)c2ccccc2Br)cc1 | -23% | u
O=C(NCC1Cc2cccc(-c3cnccn3)c2O1)c1ccc(F)c(Cl)c1 (stereo not given) | 2% | 11µM*
C[C@@]12CC[C@@H]3c4ccc(O)cc4C[C@H](CCCCCCCCCS(=O)CCCC(F)(F)C(F)(F)F)[C@H]3[C@@H]1CC[C@@H]2O (stereo not given in full) | u | 11%
C[C@]12C[C@@](C)(C=C1C=Cc1ccccc1)C(=O)C[C@H]2c1ccccc1 | 0%[8.59 µM] | 3%[8.59 µM]
c1ccc2c(c1)CCCC2C1=NCCN1 (stereo not given) | 2% | 1%
COC(=O)CC=C[C@H](C)[C@@H](OCc1ccccc1Br)C(C)C | x | 14%[8.59 µM]
C=CC[C@@H]1C=C[C@H](ON=C[C@@H](C)[C@H](OCc2ccccc2)C(C)C)[C@H](CO)O1 | x | -10%[8.59 µM]
C=CC[C@](C)(O)c1ccccc1 | 0.75µM*! | -15%
OCCN1CCN(CCCN2c3ccccc3Sc3ccc(Cl)cc32)CC1 | u | 2.2µM*
SMILES | Lassa entry | Marburg entry
CC#CCN1C(=O)NC(c2ccccc2)C(C(=O)OCC)=C1c1ccccc1 (stereo not given) | -16%[8.59 µM] | 7%[8.59 µM]
CCCCCCN1C[C@@H](O)[C@H](n2cc(COC(=O)c3ccccc3)nn2)C[C@H]1c1ccc(Cl)cc1 | -24% | -12%
COc1ccc(NC(=O)c2ccc(-c3ccc(C)c4ccccc34)o2)cc1 | 26% | 14%
CN(C)CC/C=C1/c2ccccc2COc2ccc(CC(=O)O)cc21 | -13% | 22%
COCCN1C(=O)NC(CCc2ccccc2)C(C(=O)OC)=C1C (stereo not given) | 6%[8.59 µM] | 72%[8.59 µM]
CC1(C)OC2CC(=O)OCC23C1CC(=O)C1(C)C3CC[C@@]2(C)[C@H](c3ccoc3)OC(=O)C3OC312 (stereo not given in full) | -12% | 2%
COCC(=O)Nc1cc(C(=O)N2CCCCC2c2nccn2C)cc2nc(-c3ccccc3)n(C)c12 (stereo not given) | 3% | 6%
CC1=CC[C@@H](COc2ccccc2)O[C@@]2(C1)C(=O)N(Cc1ccc(F)cc1)c1ccccc12 | -11%[8.59 µM] | -2%[8.59 µM]
